# In PubChem BioAssay:
# Active and inactive are the calls of the source.
# Assays:
# [1] = test system: PRMT1 (protein arginine N-methyltransferase 1); assay: PRMT1 binders on small-molecule microarrays, primary screen, biochemical, small-molecule microarray, 635 nm fluorescence (AID 1088); conditions: small-molecule microarray binding, higher = more signal;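 further: binding of Prmt1 protein to compounds spotted on small-molecule microarray slides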
# [2] = yeast growth modulation, basal conditions, primary screen, YJM789 clinical isolate, OD600, 24 h (AID 1089);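 further: growth of clinical yeast isolate S. cerevisiae YJM 789 seeded 1000 cells per well; test concentration not given here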; conditions: S. cerevisiae YJM789 growth, higher = more signal, called active from +8 up or from −8 down
# [3] = fission yeast growth modulation, primary screen, strain 972, OD600, 24 h, no modulator (AID 1090);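 further: basal condition with compound alone and no growth modifier present; test concentration not given here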; conditions: S. pombe 972 growth, higher = more signal, called active from +8 up or from −8 down
# [4] = S. cerevisiae growth modulation with rapamycin, primary screen, strain BY4716, OD600, 96 h (AID 1091); conditions: higher = more signal, called active from +8 up or from −8 down; further: test concentration not given here
# [5] = target: Torsin-1A-interacting protein 2 (Homo sapiens) (UniProt Q8NFQ8); assay: LULL1 binders on small-molecule microarray, primary screen, cell lysate, human LULL1 lysate, 635/667 nm fluorescence (AID 1092); conditions: hLULL1 lysate binding, 635 nm fluorescence, higher = more signal;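 further: probe is lysate of COS7 cells overexpressing human LULL1; score merges per-feature 667 nm fluorescence with signal-to-noise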
# [6] = E. coli growth modulation, two-sided OD650, primary screen, E. coli filamentation project, strain DRC41, 24 h (AID 1093); conditions: OD650, 24 h, higher = more signal, called active from +8 up or from −8 down;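 further: MC1000 strain lacking acrAB efflux and sulA so SOS filamentation is blocked; test concentration not given here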
# [7] = small-molecule microarray binders of probe aLefty2, primary screen, biochemical, biotinylated probe, 635/667 nm fluorescence (AID 1094); conditions: higher = more signal;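 further: score merges spot fluorescence near 667 nm with spot signal-to-noise ratio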
# [8] = test system: Noggin (protein binding on small-molecule microarray); assay: Noggin binders on small-molecule microarray, primary screen, biochemical, 635/667 nm fluorescence (AID 1095); conditions: 635 nm fluorescence, higher = more signal;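 further: score merges 667 nm feature fluorescence with signal to noise over triplicate slides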
# [9] = target: Neurogenic locus notch homolog protein 3 (Homo sapiens) (UniProt Q9UM47); assay: NOTCH3 binders on small-molecule microarray, primary screen, biochemical, 635/667 nm fluorescence (AID 1096); conditions: NOTCH3 binding, 635 nm fluorescence, higher = more signal
# [10] = small-molecule microarray binders of probe aEGFR, primary screen, biochemical, biotinylated probe, 635/667 nm fluorescence (AID 1097); conditions: higher = more signal;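 further: probe is a biotinylated anti-EGFR antibody binding compounds printed on slides; score combines fluorescence near 667 nm and signal to noise of each spot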
# [11] = test system: Plasmodium falciparum Sir2 (PF13_0152, Sir2A); assay: pfSir2 binders on small-molecule microarrays, primary screen, biochemical, small-molecule microarray, 635 nm fluorescence (AID 1098); conditions: small-molecule microarray binding, fluorescence 635 nm; higher = more signal;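 further: score merges spot fluorescence intensity with its signal-to-noise ratio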
# [12] = small-molecule microarray binders of probe aDKK1, primary screen, biochemical, biotinylated probe, 635/667 nm fluorescence (AID 1099); conditions: higher = more signal;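 further: score merges 667nm spot fluorescence with signal to noise across triplicate slides; reference of the scale not given here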
# [13] = small-molecule microarray binders of probe aCHRDL2, primary screen, biochemical, biotinylated probe, 635/667 nm fluorescence (AID 1100); conditions: higher = more signal
# [14] = splicing luciferase reporter signal modulators, primary screen, spliceosome inhibition project, cell-based, HEK293, splice +/- reporter (AID 1101); conditions: luminescence, 24 h, higher = more signal, called active from +8 up or from −8 down;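 further: HEK293 cells carrying a splicing-competent luciferase reporter gene; test concentration not given here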
# [15] = target: Fibroblast growth factor 10 (Homo sapiens) (UniProt O15520); assay: FGF10 binders on small-molecule microarrays, primary screen, biochemical, small-molecule microarray, 635 nm fluorescence (AID 1102); conditions: FGF10 binding, fluorescence 635 nm, higher = more signal
# [16] = test system: glycogen synthase kinase-3 (GSK3A per assay name; protocol says GSK3B); assay: GSK3 binders on small-molecule microarrays, primary screen, biochemical, small-molecule microarray, 635 nm fluorescence, GSK3A (AID 1103); conditions: small-molecule microarray binding, fluorescence 635 nm; higher = more signal; further: the record names both GSK3A and GSK3B
# [17] = target: Epidermal growth factor receptor (Homo sapiens) (UniProt P00533); assay: EGFR binders on small-molecule microarrays, primary screen, biochemical, small-molecule microarray, 635 nm fluorescence (AID 1104); conditions: EGFR binding, higher = more signal;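 further: score merges 667 nm emission intensity with spot signal to noise over triplicate slides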
# [18] = target: Follistatin-related protein 3 (Homo sapiens) (UniProt O95633); assay: FSTL3 binders on small-molecule microarrays, primary screen, biochemical, small-molecule microarray, 635 nm fluorescence (AID 1105); conditions: FSTL3 binding, higher = more signal;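 further: score merges emission near 667 nm and signal to noise per printed spot across three slides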
# [19] = target: Dickkopf-related protein 1 (Homo sapiens) (UniProt O94907); assay: DKK1 binders on small-molecule microarrays, primary screen, biochemical, small-molecule microarray, 635 nm fluorescence scan (AID 1106); conditions: DKK1 binding, higher = more signal;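 further: score merges emission near 667 nm with signal to noise over three replicate slides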
# [20] = test system: Inhibin beta A chain (activin A); assay: INHBA (activin A) binders on microarrays, primary screen, biochemical, small-molecule microarray, 635 nm fluorescence scan (AID 1107); conditions: small-molecule microarray binding, higher = more signal;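 further: mouse activin A protein probed at 4.33 µg/mL on printed slides; score merges bound-protein fluorescence near 667 nm with spot signal-to-noise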
# Chain of Dickkopf-related protein 1 (Homo sapiens) (O94907 whole entry, looked up): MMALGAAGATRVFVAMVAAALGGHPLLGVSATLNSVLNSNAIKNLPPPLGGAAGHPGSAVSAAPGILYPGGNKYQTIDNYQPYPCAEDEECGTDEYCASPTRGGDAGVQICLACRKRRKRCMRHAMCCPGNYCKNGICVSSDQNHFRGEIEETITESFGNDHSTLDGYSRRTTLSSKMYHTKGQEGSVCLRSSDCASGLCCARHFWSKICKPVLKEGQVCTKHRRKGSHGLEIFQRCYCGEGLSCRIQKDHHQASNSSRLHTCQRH
# Chain of Follistatin-related protein 3 (Homo sapiens) (O95633 whole entry, looked up): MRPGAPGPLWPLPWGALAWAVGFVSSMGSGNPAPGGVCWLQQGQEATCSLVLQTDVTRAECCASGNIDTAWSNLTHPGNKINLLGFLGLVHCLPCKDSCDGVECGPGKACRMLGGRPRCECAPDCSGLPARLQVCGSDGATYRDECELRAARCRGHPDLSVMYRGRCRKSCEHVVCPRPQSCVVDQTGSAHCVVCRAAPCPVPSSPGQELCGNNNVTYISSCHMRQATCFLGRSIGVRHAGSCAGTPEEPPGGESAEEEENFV
# Chain of Fibroblast growth factor 10 (Homo sapiens) (O15520 whole entry, looked up): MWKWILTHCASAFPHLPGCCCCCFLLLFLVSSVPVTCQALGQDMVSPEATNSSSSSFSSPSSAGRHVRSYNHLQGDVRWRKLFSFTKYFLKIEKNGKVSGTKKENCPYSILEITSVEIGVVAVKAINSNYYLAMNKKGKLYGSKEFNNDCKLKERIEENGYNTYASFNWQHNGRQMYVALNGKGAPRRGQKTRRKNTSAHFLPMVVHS
# Chain of Neurogenic locus notch homolog protein 3 (Homo sapiens) (Q9UM47 whole entry, looked up): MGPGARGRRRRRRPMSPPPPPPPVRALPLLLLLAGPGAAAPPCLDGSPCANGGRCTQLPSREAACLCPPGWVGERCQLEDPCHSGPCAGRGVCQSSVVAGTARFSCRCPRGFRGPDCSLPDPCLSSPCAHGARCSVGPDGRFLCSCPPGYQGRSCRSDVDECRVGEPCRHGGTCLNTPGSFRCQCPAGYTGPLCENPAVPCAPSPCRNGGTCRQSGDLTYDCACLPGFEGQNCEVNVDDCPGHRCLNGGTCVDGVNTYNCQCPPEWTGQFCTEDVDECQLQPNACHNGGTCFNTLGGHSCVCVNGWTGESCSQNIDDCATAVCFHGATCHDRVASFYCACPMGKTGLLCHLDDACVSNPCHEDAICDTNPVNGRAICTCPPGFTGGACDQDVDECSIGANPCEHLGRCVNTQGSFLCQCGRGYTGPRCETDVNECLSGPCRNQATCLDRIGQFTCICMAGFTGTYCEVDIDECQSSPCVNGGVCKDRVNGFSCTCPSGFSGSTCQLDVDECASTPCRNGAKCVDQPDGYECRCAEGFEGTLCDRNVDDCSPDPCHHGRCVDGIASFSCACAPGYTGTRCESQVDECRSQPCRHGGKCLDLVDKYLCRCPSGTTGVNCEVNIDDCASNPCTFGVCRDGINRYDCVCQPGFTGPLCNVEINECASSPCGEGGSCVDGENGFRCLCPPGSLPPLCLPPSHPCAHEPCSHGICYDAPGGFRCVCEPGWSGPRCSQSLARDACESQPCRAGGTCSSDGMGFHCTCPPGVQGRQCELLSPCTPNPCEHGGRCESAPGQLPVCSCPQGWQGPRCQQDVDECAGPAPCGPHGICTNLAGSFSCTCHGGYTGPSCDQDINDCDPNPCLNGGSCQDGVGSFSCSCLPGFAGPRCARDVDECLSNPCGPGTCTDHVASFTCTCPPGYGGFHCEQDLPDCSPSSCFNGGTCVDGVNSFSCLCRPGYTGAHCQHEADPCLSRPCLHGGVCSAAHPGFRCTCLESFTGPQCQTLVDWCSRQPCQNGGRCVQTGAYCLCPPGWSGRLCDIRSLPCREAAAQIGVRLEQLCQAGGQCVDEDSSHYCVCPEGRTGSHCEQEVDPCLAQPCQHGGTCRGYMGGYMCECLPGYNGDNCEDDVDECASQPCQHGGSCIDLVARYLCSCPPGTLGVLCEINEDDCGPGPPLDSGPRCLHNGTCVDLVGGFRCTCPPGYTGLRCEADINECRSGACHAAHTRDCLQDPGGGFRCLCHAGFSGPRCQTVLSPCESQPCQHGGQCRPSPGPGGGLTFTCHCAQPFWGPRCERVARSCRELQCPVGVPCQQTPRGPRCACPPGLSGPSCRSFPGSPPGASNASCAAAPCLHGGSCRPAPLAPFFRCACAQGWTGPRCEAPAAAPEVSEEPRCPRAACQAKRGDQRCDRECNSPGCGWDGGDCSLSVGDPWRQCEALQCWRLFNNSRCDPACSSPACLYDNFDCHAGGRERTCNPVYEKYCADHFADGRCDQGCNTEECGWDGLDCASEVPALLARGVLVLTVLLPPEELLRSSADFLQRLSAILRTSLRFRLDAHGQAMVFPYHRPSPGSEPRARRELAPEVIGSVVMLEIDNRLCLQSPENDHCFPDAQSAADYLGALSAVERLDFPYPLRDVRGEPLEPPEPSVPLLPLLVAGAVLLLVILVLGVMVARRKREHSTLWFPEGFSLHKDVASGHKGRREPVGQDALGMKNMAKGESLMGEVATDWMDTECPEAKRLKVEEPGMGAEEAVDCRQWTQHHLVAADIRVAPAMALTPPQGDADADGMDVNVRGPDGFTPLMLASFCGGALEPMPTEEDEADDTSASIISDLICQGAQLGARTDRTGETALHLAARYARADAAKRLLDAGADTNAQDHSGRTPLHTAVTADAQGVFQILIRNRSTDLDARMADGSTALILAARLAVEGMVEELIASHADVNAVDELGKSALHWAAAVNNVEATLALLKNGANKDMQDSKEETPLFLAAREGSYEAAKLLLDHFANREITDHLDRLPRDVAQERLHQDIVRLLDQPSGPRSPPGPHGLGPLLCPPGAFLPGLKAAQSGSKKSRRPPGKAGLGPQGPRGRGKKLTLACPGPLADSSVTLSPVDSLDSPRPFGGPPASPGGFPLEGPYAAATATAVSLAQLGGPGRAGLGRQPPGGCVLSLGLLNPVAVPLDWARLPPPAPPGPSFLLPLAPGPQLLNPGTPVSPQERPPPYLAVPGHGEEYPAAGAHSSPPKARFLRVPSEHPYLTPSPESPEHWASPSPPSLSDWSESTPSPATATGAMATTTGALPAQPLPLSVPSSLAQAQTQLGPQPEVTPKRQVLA
# Chain of Epidermal growth factor receptor (Homo sapiens) (P00533 whole entry, looked up): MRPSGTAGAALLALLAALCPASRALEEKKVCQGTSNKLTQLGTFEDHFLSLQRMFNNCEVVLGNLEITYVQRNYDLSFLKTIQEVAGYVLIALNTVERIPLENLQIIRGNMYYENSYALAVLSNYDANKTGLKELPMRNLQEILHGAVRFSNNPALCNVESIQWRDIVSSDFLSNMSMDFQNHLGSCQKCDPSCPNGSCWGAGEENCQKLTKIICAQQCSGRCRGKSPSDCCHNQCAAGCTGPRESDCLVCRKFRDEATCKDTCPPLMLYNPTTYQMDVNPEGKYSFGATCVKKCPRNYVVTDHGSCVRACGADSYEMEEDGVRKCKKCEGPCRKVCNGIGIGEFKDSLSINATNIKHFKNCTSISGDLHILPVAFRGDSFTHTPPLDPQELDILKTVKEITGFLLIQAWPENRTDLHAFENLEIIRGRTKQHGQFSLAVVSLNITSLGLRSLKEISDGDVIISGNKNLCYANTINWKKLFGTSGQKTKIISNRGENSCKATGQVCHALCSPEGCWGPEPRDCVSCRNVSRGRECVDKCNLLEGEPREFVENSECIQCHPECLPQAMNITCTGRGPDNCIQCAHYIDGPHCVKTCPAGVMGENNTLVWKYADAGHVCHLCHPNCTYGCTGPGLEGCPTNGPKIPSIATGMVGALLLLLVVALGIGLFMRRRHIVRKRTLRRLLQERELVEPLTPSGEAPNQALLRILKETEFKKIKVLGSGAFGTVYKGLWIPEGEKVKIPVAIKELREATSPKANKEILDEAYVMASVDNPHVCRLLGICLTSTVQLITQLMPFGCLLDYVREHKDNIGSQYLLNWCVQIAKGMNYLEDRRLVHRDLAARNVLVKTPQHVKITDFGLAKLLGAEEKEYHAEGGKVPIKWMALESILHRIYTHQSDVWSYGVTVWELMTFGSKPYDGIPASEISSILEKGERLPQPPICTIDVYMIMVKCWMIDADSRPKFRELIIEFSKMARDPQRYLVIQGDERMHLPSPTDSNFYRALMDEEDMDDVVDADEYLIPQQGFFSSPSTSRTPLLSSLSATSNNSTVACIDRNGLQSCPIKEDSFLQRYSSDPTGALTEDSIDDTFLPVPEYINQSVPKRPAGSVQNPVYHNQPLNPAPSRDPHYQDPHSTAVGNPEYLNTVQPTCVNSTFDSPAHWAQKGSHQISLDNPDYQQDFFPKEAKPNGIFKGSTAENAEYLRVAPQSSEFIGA
# Chain of Torsin-1A-interacting protein 2 (Homo sapiens) (Q8NFQ8 whole entry, looked up): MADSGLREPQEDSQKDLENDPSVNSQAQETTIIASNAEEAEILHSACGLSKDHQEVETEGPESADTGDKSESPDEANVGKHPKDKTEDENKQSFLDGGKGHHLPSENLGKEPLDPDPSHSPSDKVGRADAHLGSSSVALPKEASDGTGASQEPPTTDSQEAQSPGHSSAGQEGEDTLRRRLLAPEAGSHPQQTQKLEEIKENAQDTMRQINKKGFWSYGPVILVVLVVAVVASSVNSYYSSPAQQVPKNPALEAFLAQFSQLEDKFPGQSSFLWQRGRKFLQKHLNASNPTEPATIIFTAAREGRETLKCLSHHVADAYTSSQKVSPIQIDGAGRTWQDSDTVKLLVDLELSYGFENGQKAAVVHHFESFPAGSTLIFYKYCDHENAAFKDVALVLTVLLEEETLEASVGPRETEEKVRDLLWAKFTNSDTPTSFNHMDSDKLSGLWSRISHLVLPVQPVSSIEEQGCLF
SMILES,composite z-score [1],z-score [2],z-score [3],z-score [4],composite z-score [5],z-score [6],composite z-score [7],composite z-score [8],composite z-score [9],composite z-score [10],composite z-score [11],composite z-score [12],composite z-score [13],z-score [14],composite z-score [15],composite z-score [16],composite z-score [17],composite z-score [18],composite z-score [19],composite z-score [20]
COCCOC(=O)N1C(=O)[C@@]2(c3cc(C#CCCO)ccc31)[C@H](c1ccccc1OCCO)N1[C@H](c3ccccc3)[C@H](c3ccccc3)OC(=O)[C@H]1[C@@H]2C(=O)N1CCCCCCC1,1.54,1.76 (inactive),0.11 (inactive),2.88 (inactive),3.57,1.06 (inactive),1.39,1.86,1.05,0.837,1.69,2.28,1.36,-0.532 (inactive),0.743,1.08,0.965,1.53,1.31,1.6
COCCOC(=O)N1C(=O)[C@@]2(c3ccccc31)[C@H](c1ccccc1OCCO)N1[C@H](c3ccccc3)[C@H](c3ccccc3)OC(=O)[C@H]1[C@@H]2C(=O)N1CCCCCCC1,1.54,1.3 (inactive),1.35 (inactive),5.52 (inactive),4.47,-0.489 (inactive),1.97,1.78,1,1.48,1.91,3.18,1.76,-1.46 (inactive),1.37,1.37,1.91,1.68,2.31,2.02
COC(=O)[C@@]1(Cc2ccc(OC)cc2)[C@H]2c3cc(C(=O)N4CCCC4)n(Cc4ccc(OC(F)(F)F)cc4)c3C[C@H]2CN1C(=O)c1ccccc1,-1.02,0.59 (inactive),1.74 (inactive),3.21 (inactive),0.0202,-0.376 (inactive),0.412,-0.442,0.75,0.343,0.858,1.15,1.1,-0.886 (inactive),0.717,-0.5,-0.0407,0.598,-0.414,0.891
COc1ccc(C(=O)Nc2cccc(CN3C(=O)[C@@]4(O[C@@H](CC(=O)N(CCO)Cc5ccccc5)[C@H]([Si](C)(C)c5ccc(OC)cc5)[C@H]4C)c4ccccc43)c2)cc1,0.931,-1.42 (inactive),-0.9 (inactive),2.85 (inactive),1.94,0.904 (inactive),-0.175,0.8,0.487,-0.201,1.4,-0.566,-0.0709,-2.23 (inactive),-0.0511,0.196,0.0627,0.823,0.26,0.636
C[C@]1(C(=O)O)c2ccccc2C(=O)N(Cc2ccc(OC(F)(F)F)cc2)[C@H]1c1ccc(CO)cc1,-0.0461,-0.691 (inactive),-0.767 (inactive),-0.686 (inactive),0.945,0.402 (inactive),0.122,-0.94,-0.505,-0.179,0.0634,0.702,1.01,0.524 (inactive),0.0104,-0.502,-0.409,-0.0953,-0.656,0.496
COC(=O)[C@@]1(Cc2ccc(F)cc2)[C@H]2c3cc(C(=O)N4CCCC4)n(CC4CC4)c3C[C@H]2CN1C(=O)c1ccccc1,0.649,-0.223 (inactive),0.64 (inactive),0.125 (inactive),3.32,-0.475 (inactive),0.329,0.577,1.1,0.358,1.4,1.15,1.3,-0.761 (inactive),0.692,0.621,0.915,0.466,0.0587,0.789
C=CCC(OC(C)=O)[C@@H]1[C@@H](N(Cc2ccc(-c3cccc(C(F)(F)F)c3)o2)C(=O)c2ccc(C)cc2)c2cc(OCCCO)ccc2N1C(=O)Cc1ccc(OC)cc1 (stereo not given in full),-0.118,0.9 (inactive),0.145 (inactive),0.0453 (inactive),-0.639,1.34 (inactive),-0.131,-0.0236,-0.0141,-0.0828,1.1,-0.145,-0.0583,-0.0858 (inactive),-0.0938,-0.808,-0.0424,0.345,0.0682,0.975
COc1ccc(C(O)C2C=CC3C(=O)N(c4ccccc4)C(=O)C3N2Nc2ccccc2F)cc1 (stereo not given),1.1,-0.228 (inactive),0.575 (inactive),-0.246 (inactive),3.46,0.0902 (inactive),0.183,0.164,0.842,-0.0678,1.47,0.447,1,0.747 (inactive),0.111,0.102,-0.296,0.0817,-0.81,0.685
O=C1c2ccccc2[C@](Cc2ccccc2I)(C(=O)NC2CC2)[C@H](c2ccc(CO)cc2)N1Cc1ccccc1C(F)(F)F,1.55,-0.124 (inactive),-0.684 (inactive),0.341 (inactive),2.76,-1.8 (inactive),-0.0817,0.894,1.06,-0.139,1.43,-0.349,0.768,-0.987 (inactive),0.535,-0.265,-0.922,0.32,-0.74,-0.771
